# From the supplement of paper PMC8728848
# About 410 targets per protein were measured; listed, in parts, are those with the strongest signals and a random draw of the rest.
# B1: PX9961V-pdi-562-26-562 (Parabacteroides distasonis) (protein)
# chain: EIFSEITTDNYYQNSNNIYAALVNNYAKAFSTGWSDARYFLQEVTADQLMIPTRGKHGYNGGEYVRLHEHKWTVEENFVYNGWAAPFQGIALCNNTLSDFENLDFSTFKLTEETKNEYIAELRALRVWNYMFLIDFFRHVPIVTDIEEVKAQSTPLEVFNFMESELLAILPDLPKNRGVSRFDQAGVASILVRLYLNAEKWIGISKYDECEQMAQAILDGKYGEYSIDPDYRGPFRSGINGYRSKENIMEFAIKKNYFEASWLYNMWMHYQDRYSLDNDWQGWNGGNLAPSRDLYGNLYQDKLGMPFEKFPDGDIRKKAFRVISNDGDYEGFFLMGTQYKFDYEKGYGFTDEVITGTEEYNGKPLVYVDQVGRFSEGETGLAKGSHVIYGEENTGYRLIKFPWLPQSKDLFQMNSIPEIRLAEIYYSLAECKYRSGDKIGAARLLDVVRKRYYKAEDWSKFSYESNISKLTDDEFVDELGREFIGERHRRIDLIRWNRFSEGAWWDKTPDATNQDVFPIPYRALNANPLLKQTTAGF
# What was measured:
# Assay in all cases: glycan array binding signal (z-score within array); higher = stronger binding
# Details in all cases: glycan notation: IUPAC condensed, linker removed
# [1] = biological target: Fuc(a1-2)Gal(b1-3)GlcNAc(b1-3)GalNAc
# Procedure, shortened: (§1)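 From the Consortium for Functional Glycomics database, 3228 arrays were curated, keeping only those whose protein sequence was available. Binding is given as a within-array Z-score averaged across arrays sharing a protein sequence and across linkers. Negative Z-scores can be read as non-binding.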
# [2] = biological target: Fuc(a1-2)Gal(b1-3)GlcNAc(b1-3)[Fuc(a1-2)Gal(b1-3)GlcNAc(b1-6)]GalNAc
# Procedure, shortened: as §1
# [3] = biological target: Fuc(a1-2)Gal(b1-4)GlcNAc(b1-2)[Fuc(a1-2)Gal(b1-4)GlcNAc(b1-4)]Man(a1-3)[Fuc(a1-2)Gal(b1-4)GlcNAc(b1-2)Man(a1-6)]Man(b1-4)GlcNAc(b1-4)GlcNAc
# Procedure, shortened: as §1
# [4] = biological target: Fuc(a1-2)Gal(b1-4)[Fuc(a1-3)]GlcNAc(b1-2)[Fuc(a1-2)Gal(b1-4)[Fuc(a1-3)]GlcNAc(b1-4)]Man(a1-3)[Fuc(a1-2)Gal(b1-4)[Fuc(a1-3)]GlcNAc(b1-2)Man(a1-6)]Man(b1-4)GlcNAc(b1-4)GlcNAc
# Procedure, shortened: as §1
# [5] = biological target: Fuc(a1-2)[Gal(a1-3)]Gal(b1-3)GlcNAc(b1-2)Man(a1-3)[Fuc(a1-2)[Gal(a1-3)]Gal(b1-3)GlcNAc(b1-2)Man(a1-6)]Man(b1-4)GlcNAc(b1-4)GlcNAc
# Procedure, shortened: as §1
# [6] = biological target: Fuc(a1-2)[Gal(a1-3)]Gal(b1-4)Glc
# Procedure, shortened: as §1
# [7] = biological target: Fuc(a1-2)[Gal(a1-3)]Gal(b1-4)GlcNAc(b1-2)Man
# Procedure, shortened: as §1
# [8] = biological target: Fuc(a1-2)[Gal(a1-3)]Gal(b1-4)GlcNAc(b1-2)Man(a1-3)[Fuc(a1-2)[Gal(a1-3)]Gal(b1-4)GlcNAc(b1-2)Man(a1-6)]Man(b1-4)GlcNAc(b1-4)GlcNAc
# Procedure, shortened: as §1
# [9] = biological target: Fuc(a1-2)[GalNAc(a1-3)]Gal(b1-3)GlcNAc(b1-2)Man(a1-3)[Fuc(a1-2)[GalNAc(a1-3)]Gal(b1-3)GlcNAc(b1-2)Man(a1-6)]Man(b1-4)GlcNAc(b1-4)GlcNAc
# Procedure, shortened: as §1
# [10] = biological target: Fuc(a1-2)[GalNAc(a1-3)]Gal(b1-4)GlcNAc(b1-2)Man(a1-3)[Fuc(a1-2)[GalNAc(a1-3)]Gal(b1-4)GlcNAc(b1-2)Man(a1-6)]Man(b1-4)GlcNAc(b1-4)GlcNAc
# Procedure, shortened: as §1
# [11] = biological target: Fuc(a1-2)[GalNAc(a1-3)]Gal(b1-4)[Fuc(a1-3)]GlcNAc
# Procedure, shortened: as §1
# [12] = biological target: Fuc(a1-2)[GalNAc(a1-3)]Gal(b1-4)[Fuc(a1-3)]GlcNAc(b1-3)GalNAc
# Procedure, shortened: as §1
# [13] = biological target: Fuc(a1-3)GlcNAc
# Procedure, shortened: as §1
# [14] = biological target: Fuc(a1-3)[Gal(b1-4)]GlcNAc6S
# Procedure, shortened: as §1
# [15] = biological target: Fuc(a1-4)GlcNAc
# Procedure, shortened: as §1
# [16] = biological target: Fuc(b1-3)GlcNAc
# Procedure, shortened: as §1
# [17] = biological target: Gal(a1-3)Gal
# Procedure, shortened: as §1
# [18] = biological target: Gal(a1-3)Gal(b1-3)GlcNAc(b1-2)Man(a1-3)[Gal(a1-3)Gal(b1-3)GlcNAc(b1-2)Man(a1-6)]Man(b1-4)GlcNAc(b1-4)GlcNAc
# Procedure, shortened: as §1
# [19] = biological target: Gal(a1-3)Gal(b1-3)[Fuc(a1-4)]GlcNAc(b1-2)Man(a1-3)[Gal(a1-3)Gal(b1-3)[Fuc(a1-4)]GlcNAc(b1-2)Man(a1-6)]Man(b1-4)GlcNAc(b1-4)GlcNAc
# Procedure, shortened: as §1
# [20] = biological target: Gal(a1-3)Gal(b1-4)GlcNAc
# Procedure, shortened: as §1
# [21] = biological target: Gal(a1-4)Gal(b1-4)Glc
# Procedure, shortened: as §1
# [22] = biological target: Gal(b1-3)GalNAc
# Procedure, shortened: as §1
# [23] = biological target: Gal(b1-3)GlcNAc(b1-2)Man(a1-3)[Gal(b1-3)GlcNAc(b1-2)Man(a1-6)]Man(b1-4)GlcNAc(b1-4)[Fuc(a1-6)]GlcNAc
# Procedure, shortened: as §1
# [24] = biological target: Gal(b1-3)GlcNAc(b1-3)Gal(b1-4)GlcNAc(b1-3)Gal(b1-4)GlcNAc(b1-2)[Gal(b1-3)GlcNAc(b1-3)Gal(b1-4)GlcNAc(b1-3)Gal(b1-4)GlcNAc(b1-6)]Man(a1-6)[Gal(b1-3)GlcNAc(b1-3)Gal(b1-4)GlcNAc(b1-3)Gal(b1-4)GlcNAc(b1-2)Man(a1-3)]Man(b1-4)GlcNAc(b1-4)[Fuc(a1-6)]GlcNAc
# Procedure, shortened: as §1
# [25] = biological target: Gal(b1-3)[Fuc(a1-4)]GlcNAc(b1-6)GalNAc
# Procedure, shortened: as §1
# [26] = biological target: Gal(b1-4)GlcNAc(b1-3)Gal(b1-4)GlcNAc(b1-2)Man(a1-3)[Gal(b1-4)GlcNAc(b1-3)Gal(b1-4)GlcNAc(b1-2)Man(a1-6)]Man(b1-4)GlcNAc(b1-4)[Fuc(a1-6)]GlcNAc
# Procedure, shortened: as §1
# [27] = biological target: Gal(b1-4)GlcNAc(b1-3)Gal(b1-4)GlcNAc(b1-2)[Gal(b1-4)GlcNAc(b1-3)Gal(b1-4)GlcNAc(b1-6)]Man(a1-6)[Gal(b1-4)GlcNAc(b1-3)Gal(b1-4)GlcNAc(b1-2)Man(a1-3)]Man(b1-4)GlcNAc(b1-4)GlcNAc
# Procedure, shortened: as §1
# [28] = biological target: Gal(b1-4)GlcNAc(b1-3)Gal(b1-4)GlcNAc(b1-3)Gal(b1-4)GlcNAc(b1-2)Man(a1-3)[Gal(b1-4)GlcNAc(b1-3)Gal(b1-4)GlcNAc(b1-3)Gal(b1-4)GlcNAc(b1-2)Man(a1-6)]Man(b1-4)GlcNAc(b1-4)GlcNAc
# Procedure, shortened: as §1
# [29] = biological target: Gal(b1-4)GlcNAc(b1-3)Gal(b1-4)[Fuc(a1-3)]GlcNAc(b1-3)Gal(b1-4)[Fuc(a1-3)]GlcNAc
# Procedure, shortened: as §1
# [30] = biological target: Gal(b1-4)GlcNAc(b1-3)[Fuc(a1-3)GlcNAc(b1-6)]Gal(b1-4)Glc
# Procedure, shortened: as §1
binder,measurement,setting,value
B1,glycan array binding signal (z-score),[1],-0.58
same,glycan array binding signal (z-score),[2],2.04
same,glycan array binding signal (z-score),[3],-0.54
same,glycan array binding signal (z-score),[4],-0.424
same,glycan array binding signal (z-score),[5],-0.108
same,glycan array binding signal (z-score),[6],-0.228
same,glycan array binding signal (z-score),[7],-0.182
same,glycan array binding signal (z-score),[8],3.45
same,glycan array binding signal (z-score),[9],-0.21
same,glycan array binding signal (z-score),[10],4.28
same,glycan array binding signal (z-score),[11],-0.369
same,glycan array binding signal (z-score),[12],7.22
same,glycan array binding signal (z-score),[13],-0.508
same,glycan array binding signal (z-score),[14],0.861
same,glycan array binding signal (z-score),[15],-0.596
same,glycan array binding signal (z-score),[16],-0.328
same,glycan array binding signal (z-score),[17],0
same,glycan array binding signal (z-score),[18],2.03
same,glycan array binding signal (z-score),[19],3.94
same,glycan array binding signal (z-score),[20],0.068
same,glycan array binding signal (z-score),[21],-0.099
same,glycan array binding signal (z-score),[22],-0.185
same,glycan array binding signal (z-score),[23],5.1
same,glycan array binding signal (z-score),[24],4.46
same,glycan array binding signal (z-score),[25],6.13
same,glycan array binding signal (z-score),[26],4.04
same,glycan array binding signal (z-score),[27],4.58
same,glycan array binding signal (z-score),[28],4.36
same,glycan array binding signal (z-score),[29],-0.412
same,glycan array binding signal (z-score),[30],-0.429
